Experimental data taken from PubChem BioAssay AID485297 (National Center for Advancing Translational Sciences (NCATS), 2010).
The whole screen tested about 320,000 compounds, of which about 9,100 (2.8%) were called active. Inconclusive results (about 3%) are left out. Calls come from the whole dose curve; as a rule, active = well fitted activation curve with a large enough effect; inconclusive = small, poorly fitted or top-dose-only effect; inactive = no such curve, though single readings can be large or run the other way. For the sample, actives were picked, then their nearest neighbours and some compounds at random.

Assay: qHTS Assay for Rab9 Promoter Activators; note: nearly all actives have a fitted effect of over 60% in size
Conditions: Huh7 Rab9 promoter-luciferase reporter, luminescence, 24 h; series mostly up to 9.22 µM
Text: NIH Chemical Genomics Center [NCGC] NIH Molecular Libraries Probe Production centers Network [MLPCN] MLPCN Grant: MH089537-01 Assay Submitter (PI): Yiannis A. Ioannou NCGC Assay Overview: Niemann Pick Type C (NPC) is a rare neurodegenerative lipidosis that is characterized by lipid storage in the endosomal/lysosomal system. Treatment modalities for this devastating disease are currently non-existent due to the severe obstacles associated with accessing the central nervous system with proteins or genes (Ioannou, 2000). We have developed a new paradigm, termed "Orphan Receptor Bypass Therapy" (ORByT), to address these disorders. This paradigm posits the existence of endogenous "suppressor" proteins whose expression can dramatically improve LSD pathogenesis. The goal is the identification/discovery of small chemical compounds that can modulate the expression of these proteins and provide a new treatment modality for these devastating disorders. One such protein whose overexpression reverses aspects of the NPC phenotype is Rab9. We have developed and optimized a cell based luciferase reporter assay in 1536 well format for the identification of up-regulators of the Rab9 promoter.
The Rab9 promoter is cloned in front of the luciferase reporter gene, therefore […] promoter activation results in luciferase expression. Frozen stock of the Rab9 promoter transfected Huh7 cells were obtained from the laboratory of Dr. Yiannis Ioannou (The Mount Sinai School of Medicine, New York, NY). Cells were propagated and maintained at NCGC in medium containing RPMI-1640 supplemented with 10% FBS, 2mM L-glutamine, and 50ug/ml penicillin/streptomycin. Cells were harvested in and plated for assays in OP-MEM I reduced-serum medium supplemented with 10% FBS. The Amplite luciferase reporter gene assay kit was purchased from ABD Bioquest and prepared/stored according to manufacturers recommendations. qHTS Assay Setup: 1.Dispensed 5ul of Huh7 cells stably expressing Rab9-luciferase at a density of 1500 cells per well 1536-well plates. 2.Incubate cells at 37C, 5% CO2, and 95% humidity for 2 hours. 3.Transferred 23nl per well of compound in DMSO solution. 4.Incubated at 37C, 5% CO2, and 95% humidity for 24 hours. 5.Dispensed 3ul per well of Amplite reagent(ABD Bioquest) per well. 6.Incubate at ambient for 10 minutes. 7.Read using the luminescence protocol on the ViewLux plate reader (Perkin Elmer).
Potency is the fitted concentration of half-maximal effect.

Potency, active:
COc1ccc(C(=O)NC2=NCCS2)c(OC)c1 1410 nM
COc1ccccc1OCC(=O)O/N=C(\N)c1ccccn1 3160 nM
Cc1ccc(C(=O)NNc2ncnc3ccccc23)cc1 3980 nM
Cc1ccc(-n2c(C)cc(C(=O)CSc3nnc4ccccn34)c2C)cc1 398 nM
O=C(Nc1ccc2c(c1)OCCO2)c1cnccn1 2000 nM
CC1CCN(C(=O)COC(=O)c2cc(=O)[nH]c3ccccc23)CC1 2510 nM
Cc1occc1C(=O)Nc1nnc(C2CCCCC2)s1 2820 nM
O=C(Nc1ccc(C2CC2(Cl)Cl)cc1)c1cccc([N+](=O)[O-])c1 (configuration not stated) 3980 nM
O=C(Nc1ccccc1)c1ccc2c(c1)OCCCO2 562 nM
c1ccc2sc(NN=C3CCCC3)nc2c1 631 nM
CSc1ccccc1OCc1cc(C(=O)N2C[C@H]3CC[C@H]2C3)no1 2820 nM
CCc1ccc(N(CC(=O)NCc2cccnc2)S(=O)(=O)c2ccccc2)cc1 3550 nM
Cc1cccc(/C(N)=N/OC(=O)c2ccccc2Cl)c1 891 nM
CCOC(=O)c1cn[nH]c1NC(=S)Nc1ccccc1 1120 nM

Potency, inactive:
O=C(CCc1nc(-c2ccccc2)no1)Nc1cccc(C(=O)NC2CC2)c1
COc1cccc(CNC(=O)CN2C(=O)NC(Cc3ccccc3)(c3ccccc3)C2=O)c1 (configuration not stated)
COc1cccc(CNC(=O)COc2cc(O)c3c(c2)OC(C)(C)CC3=O)c1
CN1CCN(S(=O)(=O)c2cccc(C(=O)Nc3sccc3C#N)c2)CC1
COc1cc(OC)c(N2CC(C(=O)Nc3cc(Cl)ccc3N3CCOCC3)CC2=O)cc1Cl (configuration not stated)
NC(=O)c1ccsc1NC(=O)c1ccco1
CCC1(C)NC(=O)N(CC(=O)N2CCN(c3cccc(Cl)c3)CC2)C1=O (configuration not stated)
COc1cc([C@H](Cc2ccccc2)NC(C)=O)oc(=O)c1
Cc1ccc(C(=O)Nc2ccc(NC(=O)c3cccs3)cc2)c(C)c1
CNC(=O)C1CC(=O)N(c2ccc(OCC(=O)Nc3ccccc3C)cc2)C1 (configuration not stated)
Cc1ccccc1NC(=O)NNC(=O)OC(C)(C)C
COc1ccc(CCCc2nnc(SCc3nc4ccccc4c(=O)[nH]3)n2C)cc1
Cc1cccc(C)c1NC(=O)CNC(=O)C1CCCC1
C=CCSc1ccc(S(=O)(=O)N2CCN(C)CC2)cn1
Cc1cc(C(=O)COc2ccc(Br)cc2F)c(C)n1C1CC1
COc1cccc(-c2cc(C(=O)N3CCN(c4ccccc4OC)CC3)no2)c1
Cc1cccc(NC(=O)CN2CCN(C(=O)C3CCN(C(=O)/C=C/c4ccccc4)CC3)CC2)c1C
CC(=O)Nc1cccc(C(=O)OCC(=O)NCc2cc(C)c(O)c(C)c2)c1
Cc1ccc(OCCC(=O)Nc2ccc(S(=O)(=O)Nc3nccs3)cc2)cc1
CC(=O)c1ccc(NC(=O)c2sc3nc4n(c(=O)c3c2C)CCCCC4)cc1
COC(=O)C1=CO[C@@H](O[C@@H]2O[C@H](CO)[C@@H](O)[C@H](O)[C@H]2O)C2C1C[C@H](O)[C@@H]2C (some centres not stated)
O=C(NCc1ccco1)c1cccn2c(=O)c3c4c(sc3nc12)CCCC4
COc1ccccc1N1CCN(CC(=O)Nc2ccnn2C2CCCC2)CC1
CCOC(=O)c1sc(NC(=O)c2cc(S(=O)(=O)N3CCOCC3)ccc2C)nc1C
Cc1cccc(NC(=O)CN2CCN(CC(=O)NCC3(N4CCCCC4)CCCCC3)CC2)c1C
Cc1ccc(O)c(CNc2nc3ccccc3[nH]2)c1
CSCCC(NC(=O)c1ccco1)C(=O)NCCc1ccc(F)cc1 (configuration not stated)
CC(C)C[C@H](NC(=O)[C@H](O)[C@H](N)Cc1ccccc1)C(=O)O
Cc1ccccc1Nc1nc(N)nc(CN2CCN(c3ccccn3)CC2)n1
COc1ccc(CCC(=O)N2CCN(S(=O)(=O)c3ccc(OC)cc3)CC2)cc1
O=C(CCNS(=O)(=O)c1ccccc1C(F)(F)F)Nc1ccncc1
Cc1ccc(O)c(NC(=O)c2cc(-c3ccco3)on2)c1
Cc1nc(-c2ccc(F)cc2)c(CC(=O)N(C)CC(=O)Nc2c(C)cccc2C)s1
CCc1cccc(NC(=O)COC(=O)c2cc(=O)c3ccccc3o2)c1
N/C(=N\OC(=O)N1c2ccccc2Sc2ccccc21)c1ccc(Br)cc1
CCOc1ccc2oc(C(=O)N(CC)CC(=O)Nc3ccc(NC(C)=O)cc3)c(C)c2c1
CCCC(=O)Nc1ccc2c(c1)nc(CCNC(=O)c1ccco1)n2C
Cc1ccc(NC(=O)c2c(NC(=O)CCC(=O)O)sc3c2CCCCC3)cc1
COc1ccc(C[C@H](C(=O)O)N2C(=O)c3ccc(C(=O)O)cc3C2=O)cc1
CCN(C(=O)COC(=O)c1c(C)nn(-c2ccccc2)c1Cl)c1c(N)n(Cc2ccccc2)c(=O)[nH]c1=O
Cc1cc(C)c(CN2CCN(C(=O)Cn3ccc(NC(=O)OCc4ccccc4)nc3=O)CC2)c(C)c1
CN(C)c1cc2c(Nc3ccc4c(cnn4Cc4ccccc4)c3)ncnc2cn1
CC(=O)Nc1cccc(-c2nc3ccccc3s2)c1C
Cc1cccc(-c2nc3ccc(C(=O)NCCN4CCN(C)CC4)cc3nc2-c2cccc(C)c2)c1
O=C(COC(=O)Cc1ccc(Br)cc1)Nc1ccc(N2CCOCC2)cc1
CCCCC/C=C/C1=CC(=O)C[C@H](c2ccc(Cl)cc2)C1
CCCCN1C(=O)C(=O)N(CC(=O)Nc2cccc(C(C)=O)c2)C1=O
CCCN(CC(=O)Nc1ccccc1C)C(=O)c1ccc2[nH]c3c(c2c1)CC(C)CC3 (configuration not stated)
COc1ccc(Cl)cc1NC(=O)COc1ccc2c(c1)OCO2
CCc1nnc(NC(=O)c2cc(S(=O)(=O)N3CCCCC3)ccc2C)s1
Cc1ccc(NC(=O)CN(C)C(=O)c2cccc(S(=O)(=O)N3CCCC3)c2)cc1
CC1CCCC(C)N1C(=O)COC(=O)COc1ccccc1C#N (configuration not stated)
Cc1ccc(NC(=O)CN2CCC(C(N)=O)CC2)cc1[N+](=O)[O-]
